High-throughput results: PubChem BioAssay, National Center for Advancing Translational Sciences (NCATS)
POLB inh: qHTS Assay for Inhibitors of DNA Polymerase Beta | P06746 | Pol beta primer extension/strand displacement, fluorescence kinetic | Potency, µM (highest dose often 114 µM), inactives show at the highest dose activity change, negative = inhibition, actives largely listed as inhibitors | actives 1.3% (n = 340,000) | AID 485314, 2010; note: potency is the fitted concentration of half-maximal effect; % is set by controls: 0 for no effect and ±100 for the full control effect
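Enzyme-only controls used 10 nM Pol beta; buffer lacking enzyme served as negative control. Compound preincubated 15 min, then 50 nM substrate added; 0 and 10 min reads at room temperature.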
PI5P4K alpha inh: qHTS for Inhibitors of phosphatidylinositol 5-phosphate 4-kinase (PI5P4K) | Phosphatidylinositol 5-phosphate 4-kinase type-2 alpha (Homo sapiens), P48426 | AID 652105, 2013 | max response, % | actives 1.2% (n = 330,000) | PI5P4Kalpha enzyme, ADP-Glo luminescence, 60 min; stronger effect = lower value; active = max response of -50% or lower; inconclusive = between -30% and -50%; inactive = -30% or higher; note: value at the top dose of about 77 µM; % is set by controls: 0 for no effect and ±100 for the full control effect
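ADP-Glo luminescence end-point after a 60 min room-temperature kinase reaction. PI5P4Kalpha and substrate in HEPES pH 7.4 buffer with EGTA, 0.1% CHAPS and 5% DMSO; ATP at 5 microM final.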
Pol iota inh: qHTS for Inhibitors of Polymerase Iota; Pol iota fluorescent replication assay, 10 min; Potency, µM (highest dose often 115 µM), without a hit: at the top dose activity, negative = inhibition, hits mostly inhibitors; DNA polymerase iota (Homo sapiens), Q9UNA4; actives 1% (n = 390,000); note: potency is the fitted concentration of half-maximal effect
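Pol iota at 10 nM preincubated 15 min with compounds at room temperature; reaction started with fluorescent substrate, 50 nM final. Fluorescence read kinetically at 0 and 10 min; buffer-only wells as negative control.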
Pol kappa inh: qHTS for Inhibitors of Polymerase Kappa; actives 0.53% (n = 400,000); AID 588579, 2011; DNA polymerase kappa (Homo sapiens), Q9UBT6; Potency, µM (highest dose often 107 µM), inactives show at the highest dose activity, negative = inhibition, most hits filed as inhibitors; purified Pol kappa, fluorescent DNA synthesis assay, 10 min; note: potency is the fitted concentration of half-maximal effect; % is set by controls: 0 for no effect and ±100 for the full control effect
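Pol kappa 10 nM + cpd, 15 min RT; start w/ substrate 50 nM final; fluorescence kinetic read, 0 and 10 min. Neg ctrl: buffer, no enzyme.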
POLH inh: qHTS for Inhibitors of Polymerase Eta; DNA polymerase eta (Homo sapiens), Q9Y253; recombinant Pol eta, fluorescent DNA replication assay; Potency, µM (titrated, usually from 114 µM), inactives show top-dose activity change, negative = inhibition, hits mostly inhibitors; actives 1.2% (n = 390,000); AID 588591, 2011; note: potency is the fitted concentration of half-maximal effect; % is set by controls: 0 for no effect and ±100 for the full control effect
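Pol eta at 10 nM preincubated with compounds 15 min at room temperature; reaction started with fluorescent substrate (50 nM final) and read kinetically at 0 and 10 min.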
FEN1 inhibitor: qHTS Assay for the Inhibitors of Human Flap endonuclease 1 (FEN1). P39748. Recombinant FEN1 flap cleavage, fluorescence, 15 min. Potency, µM (titrated, usually from 114 µM), inactives show at the highest dose activity change, negative = inhibition, usual class: inhibitors. actives 0.35% (n = 390,000). AID 588795, 2011; note: potency is the fitted concentration of half-maximal effect; % is set by controls: 0 for no effect and ±100 for the full control effect; nearly all actives have a fitted effect of over 65% in size
Target sequence (P39748 whole entry, looked up): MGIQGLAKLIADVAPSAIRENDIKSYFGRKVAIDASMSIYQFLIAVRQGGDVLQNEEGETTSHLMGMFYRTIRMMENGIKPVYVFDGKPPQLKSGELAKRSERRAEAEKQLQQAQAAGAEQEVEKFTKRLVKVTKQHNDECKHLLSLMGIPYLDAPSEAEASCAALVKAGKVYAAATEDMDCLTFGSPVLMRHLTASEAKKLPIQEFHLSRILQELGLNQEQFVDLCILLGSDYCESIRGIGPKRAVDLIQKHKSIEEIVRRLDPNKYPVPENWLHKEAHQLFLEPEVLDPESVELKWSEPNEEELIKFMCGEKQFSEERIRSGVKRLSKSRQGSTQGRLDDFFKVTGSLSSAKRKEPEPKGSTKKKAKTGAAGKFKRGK
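Potency values derive from four-parameter Hill fits of normalized qHTS data. The reaction used 10 nM FEN1 preincubated 15 min at room temperature with compound, then 50 nM DNA substrate, read at 0 and 15 min.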
Active calls of the source: *; ? = inconclusive; / = not tested or not shown; ! = not confirmed by another sample; [ ] = dose if it differs, or a comment. An excerpt weighted towards active compounds, which were near 2.8% of everything screened. Unless noted, calls come from the whole dose curve; as a rule, active = well fitted curve in the direction sought with a large enough effect; inconclusive = small, poorly fitted or top-dose-only effect, or another doubt; inactive = no such curve, though single readings can be large; an effect the other way counts as inactive or inconclusive.

SMILES	POLB inh	PI5P4K alpha inh	Pol iota inh	Pol kappa inh	POLH inh	FEN1 inhibitor
N=C(N)c1ccc(CS(=O)(=O)F)cc1	/	/	/	-9%[60.1 µM]	/	/
CCCCOCN(C(=O)CCl)c1c(CC)cccc1CC	/	/	/	11%[60.1 µM]	/	/
CC(C)c1ccc(N2C(=O)NC(=O)/C(=C/c3cnc(-c4ccccc4)nc3)C2=O)cc1	8%	-54*	2%	-11%	-2%	-6%
COc1ccc2c(c[n+](C)c3c4cc5c(cc4ccc23)OCO5)c1OC	28µM*	/	?	-7%[60.1 µM]	?	?
C[N+]1=C2CCCCCN2C(O)(c2ccccc2)C1 (centres undefined)	-3%	/	24%	0%	-7%	7%
CC(C)C[C@H]1C(=O)N2CCC[C@H]2[C@]2(O)O[C@](NC(=O)[C@@H]3C=C4c5cccc6[nH]cc(c56)C[C@H]4N(C)C3)(C(C)C)C(=O)N12	/	?	11µM*	-25%	-5%	?
CC[C@@]1(O)C(=O)OCc2c1cc1n(c2=O)Cc2cc3c(N)cccc3nc2-1	50µM*	-19	?	79µM*	22µM*	?
C[C@H]1O[C@@H](O[C@H]2[C@@H](O)C[C@@H](O[C@H]3[C@@H](O)C[C@H](O[C@H]4CC[C@@]5(C)[C@H](CC[C@@H]6[C@@H]5CC[C@]5(C)[C@@H](C7=CC(=O)OC7)CC[C@]65O)C4)O[C@@H]3C)O[C@@H]2C)C[C@H](O)[C@@H]1O	/	/	/	/	/	18%
Nc1ccccc1N=Cc1c(O)n(CCC2=CCCCC2)c(=O)[nH]c1=O	?	1	14%	-25%	?	-3%
Cc1ccccc1N(CC(=O)NC1CCCC1)C(=O)c1csnn1	37%	-3	87%	-5%	-2%	1%
Cc1cc(N2CCCCC2)ccc1C=C1C(=O)N(C)C(=S)N(C)C1=O	-14%	-60*	-6%	-10%	?	-1%
COc1ccc2c(c1OC)CN1CCc3cc4c(cc3[C@H]1C2)OCO4	/	7	-3%	-5%	-22%	0%
O=C(N/N=C/c1c(O)n(-c2ccccc2)c(=S)[nH]c1=O)c1ccccc1	-19%	-54*	58%	0%	-10%	-14%
Cc1ccc(C=C2C(Cl)=C(Cl)C(Cl)=C2Cl)cc1	4µM*	?	2.8µM*	16µM*	11µM*	?
Cc1ccc(OCCOc2cccc(C=C3C(=O)NC(=O)NC3=O)c2)c(C)c1	?	-62*	?	-19%	-22%	?
N#Cc1c(/N=C/c2c(O)n(Cc3ccco3)c(=O)[nH]c2=O)sc2c1CCCC2	32µM*	/	10µM*	22µM*	14µM*	?
CSc1ncc(/C=C2/C(=O)NC(=O)N(C3CCCCC3)C2=O)cn1	1%	-57*	?	-13%	-7%	4%
CC1(O)CCC2C3CCC4=CC(=O)CCC4=C3C=CC21C (centres undefined)	/	-2	24%	4%	2%	15%
CC(=O)Nc1ccc(OC(=O)N2CCN(/[N+]([O-])=N/Oc3ccc([N+](=O)[O-])cc3[N+](=O)[O-])CC2)cc1	/	/	?	5%	/	?
CC1(C)[C@H](C(=O)O[C@H](C#N)c2cccc(Oc3ccccc3)c2)[C@@H]1C=C(Br)Br	/	/	/	7%[60.1 µM]	/	/
C=CCN1C(=O)NC(=O)/C(=C/c2ccc(OC)c(CSc3ccccn3)c2)C1=O	5%	-71*	11%	-11%	?	-13%
CSc1ncc(/C=C2/C(=O)NC(=O)N(C)C2=O)cn1	0%	?	13%	-6%	1%	-1%
COc1ccccc1CNC(=O)CCNS(=O)(=O)c1ccc2c(c1)oc(=O)n2C	41%	-3	11%	-2%	-4%	-11%
O=C1NC(=O)C(=Cc2cc(Cl)ccc2OCc2ccc(C(=O)O)cc2)C(=O)N1	6%	-71*	?	-45%	-9%	?
CCCCC(=O)N/N=C/c1c(O)n(CCc2ccccc2)c(=O)[nH]c1=O	-30%	-58*	27%	-1%	-5%	1%
SMILES	POLB inh	PI5P4K alpha inh	Pol iota inh	Pol kappa inh	POLH inh	FEN1 inhibitor
CN1CCc2cc(O)cc3c2C1Cc1ccc(O)c(O)c1-3 (centres undefined)	-2%[57.1 µM]	/	16µM*	4%[19.4 µM]	-13%[57.1 µM]	/
CCCCn1c(O)c(C(C)=NCCc2c[nH]c3ccccc23)c(=O)[nH]c1=O	18%	-16	30%	8%	-9%	-1%
O=C1OC(c2ccc(O)c(S(=O)(=O)O)c2)(c2ccc(O)c(S(=O)(=O)O)c2)c2c(Br)c(Br)c(Br)c(Br)c21	/	/	/	28µM*	/	/
COc1ccccc1N1C(=O)NC(=O)/C(=C/c2ccc3c(c2)Cc2ccccc2-3)C1=O	1%	?	?	-3%	-20%	79µM*
CCCCC/C=C\C/C=C\C/C=C\C/C=C\CCCC(=O)NCC(=O)O	1.4µM*	/	2.2µM*	7.5µM*!	0.5µM*	?
Cc1ccccc1C(=O)Nc1cc(-c2ccc(Cl)cc2)nn1-c1ccccc1	?	/	16%	-2%[60.1 µM]	-15%	1%
Cc1ccc(CCNC(=O)Cn2nc(C)c3c(C)n(-c4ccc(C)cc4)nc3c2=O)cc1	79µM*	/	-7%	-2%	?	8%
COc1ccc(Cc2nccc3cc(OC)c(OC)cc23)cc1OC	-11%	0	9%	-14%[60.1 µM]	?	-7%
O=C1NC(=O)N(c2cccc(F)c2)C(=O)/C1=C/c1ccc(N2CCOCC2)cc1	?	-61*	?	-20%	4%	-4%
C/C(=N\NC(=O)c1ccccc1O)c1c(O)n(C2CCCCC2)c(=O)[nH]c1=O	2%	-10	2%	-2%	-8%	-11%
CCOC(=O)c1ccc(NC(=O)c2c(O)[nH]c(=O)[nH]c2=O)cc1	20µM*	-2	0%	1%	?	-7%
CCC(C)N1C(=O)/C(=C\c2cc3c4c(c2)CCCN4CCC3)C(=O)NC1=S (centres undefined)	45µM*	?	?	-34%	?	8%
O=C1NC(=O)N(Cc2ccccc2)C(=O)/C1=C/N1CCCc2ccccc21	-8%	-23	?	-66%	-11%	?
CSCCOC(=O)COc1ccc(/C=N/NC(=O)c2c(Cl)cnn2C)cc1	-1%	-6	164%	-9%	-3%	-1%
O=[N+]([O-])c1ccc(N(CCO)CCO)c2c1no[n+]2[O-]	/	?	/	/	28µM*	/
